Source: PubChem BioAssay
Active and inactive are the calls of the source.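 Rule for the calls, unless noted: active = thallium flux through the channel raised or lowered by more than 3 SD from vehicle-only wells, actives on both sides; inactive = the rest.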

What was measured:
[1] = P. berghei load reduction in hepatocytes – cell-based, HepG2, luciferase luminescence, HepG2 viability, primary screen (AID 624349; in the data active = parasite load remaining mostly below about 12%, no sharp cut-off; inactive = mostly above about 10%;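 note: 100% = mean of DMSO negative control wells on the same plate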); conditions: P. berghei liver stage in HepG2, luciferase luminescence, concentration not given here; parasite load remaining: stronger effect = lower value; viability: measured here: HepG2 viability without parasites
[2] = signal quenchers or enhancers, Cy5 substrate/SSB – biochemical, NIH Clinical Collection, E. coli SSB, artefact control for HCV NS3 helicase inhibitor project (AID 743268; call rule not given here); conditions: Cy5-oligo bound E. coli SSB, fluorescence interference
[3] = test system: Hepatitis C virus NS3 helicase; test: blockers of NS3h binding to DNA – biochemical, fluorescence polarization, NIH Clinical Collection, primary screen (AID 743270; call rule not given here); conditions: NS3 helicase binding to Cy5-dT15 DNA, stronger effect = higher value, concentration not given here
[4] = target: Single-stranded DNA-binding protein (Escherichia coli (strain K12)) (UniProt P0AGE0); test: SSB-ssDNA binding inhibitors – biochemical, fluorescence polarization, NIH Clinical Collection, counter-screen for HCV NS3 helicase inhibitor project (AID 743271; in the data active = inhibition above about 28%); conditions: E. coli SSB-DNA binding, stronger effect = higher value, concentration not given here
[5] = compounds distorting NS3 helicase fluorescence signal – biochemical, NIH Clinical Collection, artefact control for HCV NS3 helicase inhibitor project (AID 743272; call rule not given here;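 note: HCV NS3 helicase with a Cy5 labelled single stranded DNA probe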); conditions: fluorescence interference counterscreen, HCV NS3 helicase assay; stronger effect = lower value
[6] = viability loss with induced miR-34 in A549 – imaging, A549 dox-inducible miR-34, nuclei and caspase counts, primary screen (AID 1347080;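 active = compounds whose cell count with miR-34 switched on is under 0.7 times the count with it off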); conditions: A549 miR-34 inducible, Hoechst nuclei count, 48 h
[7] = galactose survival enhancers in mitochondrial complex I cybrids – cell-based, galactose medium, ATP luminescence, primary screen (AID 1645843;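 active = z-score of at least 1.8 in each of two replicates, scored against plate mean and spread of sample wells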;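 note: positive z means more ATP and so rescue of galactose-driven cybrid death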); conditions: complex I mutant cybrid cells, 72 h, stronger effect = higher value
F380Y = test: BK channel mutant inhibitors and activators – cell-based, U2OS BacMam, thallium flux, beta subunits, selectivity assay, profiling panel (AID 1259406); conditions: U2OS BacMam BK variants, at 30 µM;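 note: initial slope of Thallos dye fluorescence rise after thallium is added; log ratio against the mean of 0.3% DMSO vehicle wells on the same plate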
F380Y/beta1 = test: as above; conditions: U2OS BacMam BK variants, at 30 µM
F380Y/beta2Delta = test: as above; conditions: U2OS BacMam BK variants, at 30 µM
F380Y/beta4 = test: as above; conditions: U2OS BacMam BK variants, at 30 µM
[8] = target: Calcium-activated potassium channel subunit alpha-1 (Homo sapiens) + Leucine-rich repeat-containing protein 26 (Homo sapiens) (UniProt Q12791+Q2I0M4); test: as above; conditions: U2OS BacMam BK variants, F380Y/Slo1WT/gamma1, at 30 µM
R275C = test: as above; conditions: U2OS BacMam BK variants, at 30 µM
R275C/beta1 = test: as above; conditions: U2OS BacMam BK variants, at 30 µM
R275C/beta2Delta = test: as above; conditions: U2OS BacMam BK variants, at 30 µM
R275C/beta4 = test: as above; conditions: U2OS BacMam BK variants, at 30 µM
R275C/Slo1WT/beta2 = test: as above; conditions: U2OS BacMam BK variants, at 30 µM
[9] = stronger effect = lower value, cell number ratio, induced over uninduced
[10] = measured here: relative caspase fold change +Dox/-Dox
[11] = measured here: total cells with miR-34 induction, stronger effect = lower value
[12] = measured here: total cells without miR-34 induction

Sequence of Calcium-activated potassium channel subunit alpha-1 (Homo sapiens) + Leucine-rich repeat-containing protein 26 (Homo sapiens) (Q2I0M4 whole entry, looked up, one chain of several): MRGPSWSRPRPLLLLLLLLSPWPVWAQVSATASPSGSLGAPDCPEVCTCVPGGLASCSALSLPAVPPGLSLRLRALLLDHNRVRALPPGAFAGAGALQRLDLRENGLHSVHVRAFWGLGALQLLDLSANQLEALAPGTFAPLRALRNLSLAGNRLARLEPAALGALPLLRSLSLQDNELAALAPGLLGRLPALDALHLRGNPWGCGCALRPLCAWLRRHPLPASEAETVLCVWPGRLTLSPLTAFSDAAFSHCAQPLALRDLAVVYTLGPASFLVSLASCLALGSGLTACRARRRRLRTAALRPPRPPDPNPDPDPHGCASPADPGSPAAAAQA

In the case of CC1c2cccc(O)c2C(O)=C2C(=O)[C@]3(O)C(O)=C(C(N)=O)C(=O)[C@@H](N(C)C)[C@@H]3C[C@@H]21 (stereo partly drawn), the parasite load remaining [1] is reported as 60.3% (inactive), the viability [1] is reported as 97.3% and the fluorescence ratio [2] is reported as 1.04 (inactive). For the same molecule, the inhibition [3] was -1.36% (inactive), the inhibition [4] was 28.5% (active) and the fluorescence ratio [5] was 0.95 (inactive). The fold change [6, 9] was 1 (inactive), the fold change [6, 10] was 1.44 and the cell count [6, 11] was 11000. For the same molecule, the cell count [6, 12] was 11000, the z-score [7] was -0.345 (inactive) and the log fold change Tl+ flux (F380Y) was -0.00643 (inactive). The log fold change Tl+ flux (F380Y/beta1) was -0.038 (inactive), the log fold change Tl+ flux (F380Y/beta2Delta) was 0.00306 (inactive) and the log fold change Tl+ flux (F380Y/beta4) was -0.0368 (inactive). The log fold change Tl+ flux [8] was 0.011 (inactive), the log fold change Tl+ flux (R275C) was -0.004 (inactive) and the log fold change Tl+ flux (R275C/beta1) was -0.0442 (inactive). The log fold change Tl+ flux (R275C/beta2Delta) was -0.00508 (inactive), the log fold change Tl+ flux (R275C/beta4) was 0.0272 (inactive) and the log fold change Tl+ flux (R275C/Slo1WT/beta2) was 0.0157 (inactive).

For CN1CCN2c3ncccc3Cc3ccccc3[C@@H]2C1, the parasite load remaining [1] was 60.5% (inactive), the viability [1] was 95.7% and the fluorescence ratio [2] was 1 (inactive). The inhibition [3] was -1.36% (inactive), the inhibition [4] was 4.1% (inactive) and the fluorescence ratio [5] was 1.01 (inactive). For the same molecule, the fold change [6, 9] was 1.01 (inactive), the fold change [6, 10] was 3.94 and the cell count [6, 11] was 10600. For the same molecule, the cell count [6, 12] was 10500, the z-score [7] was 0.765 (inactive) and the log fold change Tl+ flux (F380Y) was 0.081 (inactive). The log fold change Tl+ flux (F380Y/beta1) was 0.0391 (inactive), the log fold change Tl+ flux (F380Y/beta2Delta) was 0.0643 (inactive) and the log fold change Tl+ flux (F380Y/beta4) was 0.0496 (inactive). For the same molecule, the log fold change Tl+ flux [8] was -0.00307 (inactive), the log fold change Tl+ flux (R275C) was 0.0138 (inactive) and the log fold change Tl+ flux (R275C/beta1) was 0.0202 (inactive). For the same molecule, the log fold change Tl+ flux (R275C/beta2Delta) was 0.0645 (inactive), the log fold change Tl+ flux (R275C/beta4) was 0.023 (inactive) and the log fold change Tl+ flux (R275C/Slo1WT/beta2) was -0.0289 (inactive).

With C[C@]12C=CC(=O)C=C1CC[C@@H]1[C@@H]2[C@@H](O)C[C@@]2(C)[C@H]1CC[C@]2(O)C(=O)COC(=O)CCC(=O)O the parasite load remaining [1] was 128% (inactive), the viability [1] was 72.6% and the fluorescence ratio [2] was 1 (inactive). For the same molecule, the inhibition [3] was 7.52% (inactive), the inhibition [4] was 4.52% (inactive) and the fluorescence ratio [5] was 0.99 (inactive). For the same molecule, the log fold change Tl+ flux (F380Y) was -0.0223 (inactive), the log fold change Tl+ flux (F380Y/beta1) was 0.0033 (inactive) and the log fold change Tl+ flux (F380Y/beta2Delta) was 0.00204 (inactive). For the same molecule, the log fold change Tl+ flux (F380Y/beta4) was -0.00342 (inactive), the log fold change Tl+ flux [8] was -0.00445 (inactive) and the log fold change Tl+ flux (R275C) was -0.00218 (inactive). The log fold change Tl+ flux (R275C/beta1) was -0.0173 (inactive), the log fold change Tl+ flux (R275C/beta2Delta) was -0.00108 (inactive) and the log fold change Tl+ flux (R275C/beta4) was -0.0167 (inactive). The log fold change Tl+ flux (R275C/Slo1WT/beta2) was -0.0235 (inactive).

For CO[C@H]1C=CO[C@@]2(C)Oc3c(C)c(O)c4c(O)c(c(C=NN5CCN(C6CCCC6)CC5)c(O)c4c3C2=O)NC(=O)C(C)=CC=C[C@H](C)[C@H](O)[C@@H](C)[C@@H](O)[C@@H](C)[C@H](OC(C)=O)[C@@H]1C, the parasite load remaining [1] was 21.3% (inactive), the viability [1] was 65.4% and the log fold change Tl+ flux (F380Y) was 0.118 (active). The log fold change Tl+ flux (F380Y/beta1) was -0.0391 (inactive), the log fold change Tl+ flux (F380Y/beta2Delta) was 0.0273 (inactive) and the log fold change Tl+ flux (F380Y/beta4) was 0.177 (active). The log fold change Tl+ flux [8] was 0.0556 (inactive), the log fold change Tl+ flux (R275C) was -0.0706 (inactive) and the log fold change Tl+ flux (R275C/beta1) was 0.0996 (active). The log fold change Tl+ flux (R275C/beta2Delta) was 0.0465 (inactive), the log fold change Tl+ flux (R275C/beta4) was 0.28 (active) and the log fold change Tl+ flux (R275C/Slo1WT/beta2) was 0.00833 (inactive).

For CN(C)S(=O)(=O)c1ccc2c(c1)/C(=C\CCN1CCNCC1)c1ccccc1S2, the parasite load remaining [1] was -2.22% (inactive), the viability [1] was 1.35% and the fluorescence ratio [2] was 1.07 (inactive). The inhibition [3] was -0.45% (inactive), the inhibition [4] was 1.81% (inactive) and the fluorescence ratio [5] was 0.96 (inactive). For the same molecule, the fold change [6, 9] was 0.93 (inactive), the fold change [6, 10] was 1.32 and the cell count [6, 11] was 9850. The cell count [6, 12] was 10600, the z-score [7] was -0.06 (inactive) and the log fold change Tl+ flux (F380Y) was -0.0239 (inactive). For the same molecule, the log fold change Tl+ flux (F380Y/beta1) was -0.0463 (inactive), the log fold change Tl+ flux (F380Y/beta2Delta) was -0.0723 (inactive) and the log fold change Tl+ flux (F380Y/beta4) was -0.0323 (inactive). The log fold change Tl+ flux [8] was -0.0624 (inactive), the log fold change Tl+ flux (R275C) was -0.0283 (inactive) and the log fold change Tl+ flux (R275C/beta1) was 0.0522 (inactive). For the same molecule, the log fold change Tl+ flux (R275C/beta2Delta) was 0.019 (inactive), the log fold change Tl+ flux (R275C/beta4) was 0.0353 (inactive) and the log fold change Tl+ flux (R275C/Slo1WT/beta2) was 0.0468 (inactive).

In the case of N[C@@H](C(=O)N[C@@H]1C(=O)N2C(C(=O)O)=C(CSc3cn[nH]n3)CS[C@H]12)c1ccc(O)cc1 (tested in a mixture with another compound), the parasite load remaining [1] is reported as 100% (inactive), the viability [1] is reported as 72.4% and the fluorescence ratio [2] is reported as 1.06 (inactive). The inhibition [3] was 21.8% (active), the inhibition [4] was 56.1% (active) and the fluorescence ratio [5] was 1.01 (inactive). For the same molecule, the log fold change Tl+ flux (F380Y) was 0.0279 (inactive), the log fold change Tl+ flux (F380Y/beta1) was -0.0559 (inactive) and the log fold change Tl+ flux (F380Y/beta2Delta) was 0.00568 (inactive). For the same molecule, the log fold change Tl+ flux (F380Y/beta4) was -0.0478 (inactive), the log fold change Tl+ flux [8] was 0.0418 (inactive) and the log fold change Tl+ flux (R275C) was -0.0506 (inactive). The log fold change Tl+ flux (R275C/beta1) was 0.00628 (inactive), the log fold change Tl+ flux (R275C/beta2Delta) was 0.0029 (inactive) and the log fold change Tl+ flux (R275C/beta4) was -0.00667 (inactive). The log fold change Tl+ flux (R275C/Slo1WT/beta2) was 0.00247 (inactive).

With C[C@H]1O[C@@H](O[C@H]2[C@@H](O)C[C@H](O[C@H]3[C@@H](O)C[C@H](O[C@H]4CC[C@@]5(C)[C@H](CC[C@@H]6[C@@H]5C[C@@H](O)[C@]5(C)C(C7=CC(=O)OC7)CC[C@]65O)C4)O[C@@H]3C)O[C@@H]2C)C[C@H](O)[C@@H]1O (stereo partly drawn) the parasite load remaining [1] was -5.28% (inactive), the viability [1] was 8.28% and the fluorescence ratio [2] was 0.93 (inactive). The inhibition [3] was -1.36% (inactive), the inhibition [4] was 4.86% (inactive) and the fluorescence ratio [5] was 0.99 (inactive). The fold change [6, 9] was 0.475 (active), the fold change [6, 10] was 1.15 and the cell count [6, 11] was 266. For the same molecule, the cell count [6, 12] was 560, the z-score [7] was -0.815 (inactive) and the log fold change Tl+ flux (F380Y) was -0.0279 (inactive). The log fold change Tl+ flux (F380Y/beta1) was 0.0633 (inactive), the log fold change Tl+ flux (F380Y/beta2Delta) was 0.00458 (inactive) and the log fold change Tl+ flux (F380Y/beta4) was -0.0566 (inactive). For the same molecule, the log fold change Tl+ flux [8] was -0.00567 (inactive), the log fold change Tl+ flux (R275C) was -0.0269 (inactive) and the log fold change Tl+ flux (R275C/beta1) was -0.0167 (inactive). The log fold change Tl+ flux (R275C/beta2Delta) was -0.0151 (inactive), the log fold change Tl+ flux (R275C/beta4) was -0.0475 (inactive) and the log fold change Tl+ flux (R275C/Slo1WT/beta2) was 0.0268 (inactive).
